# Pf apPOL block = Pf-apPOL DNA polymerase inhibition. Recombinant Pf-apPOL, molecular beacon fluorescence, 1.5 h. inhibition, % at 10 µM. 210,000 compounds, 0.25% hits. AID 1794808
# mHTT-CaM PPI inh = mHTT-calmodulin interaction abrogation; 190,000 compounds, 3.6% hits; inhibition, % at 15 µM; AlphaScreen His-mHTT/GST-CaM binding, luminescence; P42858; AID 1671202;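 also: 0% = both proteins with DMSO and 100% = one protein alone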
# Target sequence (P42858 whole entry, looked up, stated change not applied): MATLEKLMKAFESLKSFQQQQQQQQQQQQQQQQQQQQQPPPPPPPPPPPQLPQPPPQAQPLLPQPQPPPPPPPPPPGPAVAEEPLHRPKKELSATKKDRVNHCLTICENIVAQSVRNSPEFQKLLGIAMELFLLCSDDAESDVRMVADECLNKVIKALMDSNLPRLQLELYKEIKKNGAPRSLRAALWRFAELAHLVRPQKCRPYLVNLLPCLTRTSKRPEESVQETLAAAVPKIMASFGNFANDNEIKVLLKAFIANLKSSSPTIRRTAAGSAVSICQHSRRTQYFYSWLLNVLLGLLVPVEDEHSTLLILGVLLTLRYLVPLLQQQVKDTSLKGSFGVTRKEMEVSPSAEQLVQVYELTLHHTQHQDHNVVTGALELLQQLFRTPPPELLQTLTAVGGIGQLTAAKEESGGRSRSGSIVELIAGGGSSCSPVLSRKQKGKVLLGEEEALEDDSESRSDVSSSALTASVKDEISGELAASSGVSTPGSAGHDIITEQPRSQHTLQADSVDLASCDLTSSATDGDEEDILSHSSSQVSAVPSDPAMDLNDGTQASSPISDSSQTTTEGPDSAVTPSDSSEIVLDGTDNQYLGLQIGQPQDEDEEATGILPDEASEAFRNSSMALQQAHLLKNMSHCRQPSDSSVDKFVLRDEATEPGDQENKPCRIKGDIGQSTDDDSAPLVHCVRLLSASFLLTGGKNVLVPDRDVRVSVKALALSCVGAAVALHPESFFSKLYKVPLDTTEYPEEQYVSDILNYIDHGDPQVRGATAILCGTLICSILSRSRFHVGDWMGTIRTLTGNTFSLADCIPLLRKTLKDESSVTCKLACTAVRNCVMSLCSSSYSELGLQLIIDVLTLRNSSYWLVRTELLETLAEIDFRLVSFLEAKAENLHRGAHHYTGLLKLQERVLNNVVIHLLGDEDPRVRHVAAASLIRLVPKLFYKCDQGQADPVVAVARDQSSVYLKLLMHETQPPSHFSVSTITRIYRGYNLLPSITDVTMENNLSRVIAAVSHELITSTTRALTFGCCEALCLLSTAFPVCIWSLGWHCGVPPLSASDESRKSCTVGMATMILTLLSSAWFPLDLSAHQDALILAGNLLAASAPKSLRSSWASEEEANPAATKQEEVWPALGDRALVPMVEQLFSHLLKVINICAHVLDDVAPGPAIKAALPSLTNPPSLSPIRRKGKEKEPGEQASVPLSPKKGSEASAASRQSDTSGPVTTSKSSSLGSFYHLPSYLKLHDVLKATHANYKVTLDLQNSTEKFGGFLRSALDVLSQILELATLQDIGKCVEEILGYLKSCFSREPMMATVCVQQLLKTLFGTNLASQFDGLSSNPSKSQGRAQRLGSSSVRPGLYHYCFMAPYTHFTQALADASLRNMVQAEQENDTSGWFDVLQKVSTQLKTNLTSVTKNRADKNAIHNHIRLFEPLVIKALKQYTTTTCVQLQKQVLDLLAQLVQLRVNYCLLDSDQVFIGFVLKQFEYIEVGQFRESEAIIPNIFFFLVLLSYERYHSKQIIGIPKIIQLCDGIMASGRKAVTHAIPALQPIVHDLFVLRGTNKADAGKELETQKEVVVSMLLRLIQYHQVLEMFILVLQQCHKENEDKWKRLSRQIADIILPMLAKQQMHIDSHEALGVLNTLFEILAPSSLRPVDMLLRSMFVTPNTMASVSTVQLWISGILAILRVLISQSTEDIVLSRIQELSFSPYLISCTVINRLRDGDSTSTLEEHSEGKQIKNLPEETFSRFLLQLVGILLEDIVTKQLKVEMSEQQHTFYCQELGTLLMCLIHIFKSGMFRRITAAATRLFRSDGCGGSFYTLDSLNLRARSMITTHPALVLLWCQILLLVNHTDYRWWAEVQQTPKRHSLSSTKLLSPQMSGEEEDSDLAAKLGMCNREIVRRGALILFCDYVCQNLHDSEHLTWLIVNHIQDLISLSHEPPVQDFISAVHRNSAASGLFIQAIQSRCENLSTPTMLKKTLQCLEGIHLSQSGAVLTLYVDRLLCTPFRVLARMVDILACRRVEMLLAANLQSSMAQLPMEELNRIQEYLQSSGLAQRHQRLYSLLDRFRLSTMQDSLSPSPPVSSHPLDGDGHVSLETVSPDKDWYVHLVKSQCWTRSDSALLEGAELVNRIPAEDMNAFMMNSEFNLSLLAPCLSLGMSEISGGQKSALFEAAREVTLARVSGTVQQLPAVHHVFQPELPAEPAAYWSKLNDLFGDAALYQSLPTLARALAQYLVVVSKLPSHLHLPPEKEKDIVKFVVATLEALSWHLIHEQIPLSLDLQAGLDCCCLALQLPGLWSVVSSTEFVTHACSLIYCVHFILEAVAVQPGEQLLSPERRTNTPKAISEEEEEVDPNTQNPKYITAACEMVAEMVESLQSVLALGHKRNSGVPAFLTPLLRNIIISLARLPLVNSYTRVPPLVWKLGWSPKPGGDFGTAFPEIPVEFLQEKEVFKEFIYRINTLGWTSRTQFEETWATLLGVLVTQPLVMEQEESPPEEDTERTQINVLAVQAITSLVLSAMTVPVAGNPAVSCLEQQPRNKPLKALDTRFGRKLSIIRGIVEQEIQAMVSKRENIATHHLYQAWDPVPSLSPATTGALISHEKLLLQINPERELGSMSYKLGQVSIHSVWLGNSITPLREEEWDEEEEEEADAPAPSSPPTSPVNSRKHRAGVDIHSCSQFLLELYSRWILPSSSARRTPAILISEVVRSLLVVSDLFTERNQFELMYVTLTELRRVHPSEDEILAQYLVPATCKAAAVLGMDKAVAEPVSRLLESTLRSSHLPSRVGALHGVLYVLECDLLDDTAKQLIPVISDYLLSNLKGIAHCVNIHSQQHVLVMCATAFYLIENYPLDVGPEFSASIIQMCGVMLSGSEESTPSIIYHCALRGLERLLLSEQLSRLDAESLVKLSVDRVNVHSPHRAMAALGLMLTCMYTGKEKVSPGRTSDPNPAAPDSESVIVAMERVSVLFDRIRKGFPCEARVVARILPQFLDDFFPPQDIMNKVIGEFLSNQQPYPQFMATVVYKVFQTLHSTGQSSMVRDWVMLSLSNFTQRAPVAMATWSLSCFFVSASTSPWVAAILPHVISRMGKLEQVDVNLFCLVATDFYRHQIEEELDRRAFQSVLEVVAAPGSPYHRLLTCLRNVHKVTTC
# * marks the source's active call; other numbers are inactive results; . = not tested or not shown. This excerpt belongs to a sample that is enriched for hits. Rule as the data show it: active = inhibition above about 50%; inactive = the rest.
SMILES,Pf apPOL block,mHTT-CaM PPI inh
Cc1ccc2cccc(Oc3ncnc(N)c3[N+](=O)[O-])c2n1,0,1
CCC(=O)N(C)CC(=O)N1N=C(c2ccc(C)c(C)c2)CC1c1ccc(C)cc1 (centres undefined),0,47
Cc1cccc(-n2nc(C)c3sc(N4CCCN(C(=O)c5ccnn5C)CC4)nc32)c1,-4,21
Oc1c(C=Nc2ccc(F)cc2)[nH]c2ccc(Br)c(Cl)c12,10,5
COc1ccc(-c2ccc(CN3C(C(C)C)C(=O)N(Cc4cn(CCC5OCCO5)nn4)CCS3(=O)=O)cc2)cn1 (centres undefined),4,45
CC(=O)NC(c1ccccc1C)c1ccc2cccnc2c1O (centres undefined),14,100*
N=c1sc2ccccc2n1-c1ccccc1,-13,.
Cn1c(=O)c2c(nc3n(Cc4ccccc4)c(C45CC6CC(CC(C6)C4)C5)cn23)n(C)c1=O,-1,-4
Cc1ccc(C(=O)N2CCC(c3nc(C(=O)N4CCOCC4)c(C)o3)CC2)cc1,0,-2
O=C1C(Br)=C(Br)C(=O)c2ccccc21,15,100*
O=C(Nc1ccc(-c2nc3ccccc3s2)cc1)c1ccccc1F,2,5
CC(C)(C)n1nc2c(c1NC(=O)c1ccccc1Br)CS(=O)(=O)C2,-9,-3
CNC(=O)N1CCCC(c2cccc(C(=O)N3CCN(c4cccc(C)c4C)CC3)c2)C1 (centres undefined),-9,64*
CC1Cc2c(NC(=O)c3ccc(Br)o3)nn(C)c2NC1=O (centres undefined),0,52*
Brc1cccc(CN2CCC(N3CCCCC3)CC2)c1,3,10
COc1ccc(Cl)cc1Nc1nc(-c2ccncc2)cs1,-3,-2
CC(C)n1cc2cc(C(=O)N(C)Cc3ccccc3)sc2c1,1,86*
O=C(CCc1ccccc1)NC(c1cccs1)c1cc(Cl)c2cccnc2c1O (centres undefined),-4,31
COC1CCCCC1Nc1ccc2c(c1)CCC2 (centres undefined),.,52*
CCC(=O)NC(c1ccco1)c1cc(Cl)c2cccnc2c1O (centres undefined),6,100*
O=C1c2cccc(Cl)c2C(=O)c2cccc(Cl)c21,-4,3
Cc1ccc(S(=O)(=O)N2CCN(C(=O)c3ccccc3)C2c2ccc(N(C)C)cc2)cc1 (centres undefined),-17,56*
COc1ccc(Nc2cc(N3CCOCC3)c3noc4c3c2C(=O)c2ccccc2-4)cc1,1,43
N=c1n(Cc2ccccc2)c2ccccc2n1CC(O)COc1ccc(Cl)cc1 (centres undefined),7,60*
Cc1ccc(C)n1-c1ccc(C(=O)NNC(=O)c2ccc3nsnc3c2)cc1,6,.
SMILES,Pf apPOL block,mHTT-CaM PPI inh
Cc1ccc(CNC(=O)C2CCCN(C(=O)c3cccc(C(F)(F)F)c3)C2)cc1 (centres undefined),11,32
O=C(Nc1cc(Cl)cc(Cl)c1)c1ccc(F)c(S(=O)(=O)NCc2ccc(F)cc2)c1,39,53*
CCOC(CNC(=O)c1ccc2c(c1)ncn2-c1ccc(C)c(Cl)c1)OCC,26,9
O=C(Cc1ccccc1)N1CCc2c(nc3cc(-c4ccccc4Cl)[nH]n3c2=O)C1,18,27
CN(C)c1ccc(C=Cc2ccc3ccccc3[n+]2C)cc1,2,.
CCC/C=C/c1ccc(CN2C(C)C(=O)N(Cc3cn(CCOCOC)nn3)CCS2(=O)=O)cc1 (centres undefined),-16,4
CCC(=O)N1CCN(S(=O)(=O)c2ccc(C)cc2)C1c1ccc(N(C)C)cc1 (centres undefined),-9,18
O=C1N/C(=C/c2ccc(N3CCCC3)cc2)C(=O)N1Cc1ccc([N+](=O)[O-])cc1,3,16
COc1ccc(C2=NN(C(=O)CN3CCCCC3)C(c3ccccc3F)C2)cc1 (centres undefined),-8,69*
O=C(Nc1ccccc1)C(Cc1c[nH]c2ccccc12)NC(=O)C(c1ccccc1)c1ccccc1 (centres undefined),1,89*
CC(C)c1noc(C2(NC(=O)c3cccc(C#N)c3)CCCCC2)n1,-9,-7
COc1ccc(Cl)cc1N(CC(=O)Nc1cccc([N+](=O)[O-])c1)S(C)(=O)=O,-3,3
O=C(CCSCc1ccccc1F)N1CCC2(CC1)OCCO2,40,3
CCOC(=O)Cc1csc(NC(=O)CN2CCC(Cn3cnc4ccccc43)CC2)n1,-6,-10
O=C(Nc1nncs1)c1cc(-c2ccc(Cl)c(Cl)c2)nc2ccccc12,-9,3
CCc1ccc(-n2[nH]c3c(cnc4ccc(C(=O)N5CCCC5)cc43)c2=O)cc1,4,-4
O=C(NCCCn1ccnc1)C(=O)Nc1ccc(F)c(Cl)c1,-2,70*
Cc1nc2c3ccccc3nc(SCC(=O)NCCC(C)C)n2n1,1,14
Cc1ccc2ccc3ccc(C)nc3c2n1,.,1
CCS(=O)(=O)N1CCN(c2nc(C)nc(C)c2Cc2ccc(Cl)cc2)CC1,1,53*
O=C(Nc1cccc(F)c1)OCCCN1CCC2(CCC(c3ccccc3)CC2)C1 (centres undefined),-3,50*
O=C1CN(C(=O)c2ccccc2C(F)(F)F)C(c2ccccc2)c2cc(Cl)ccc2N1 (centres undefined),-3,38
CCCN1CCN(C(=O)C2CCN(c3nnc(-c4ccccc4)o3)CC2)CC1,-4,0
N#CCC[C@H]1CC[C@]2(CCCN(Cc3ccccc3)C2)O1,-4,-5
COc1ccc(-c2nnc(NC(=O)c3ccc(S(=O)(=O)N4CCOCC4)cc3)o2)c(OC)c1,6,54*
SMILES,Pf apPOL block,mHTT-CaM PPI inh
COc1ccc(OC)c(C2Oc3c(OC)cccc3C3CC(c4cccs4)=NN32)c1 (centres undefined),-13,2
Cc1cccc(NC(=O)Cn2[nH]c3c(cnc4ccc(Cl)cc43)c2=O)c1,2,-2
O=C(c1c[nH]c2ccccc12)N1CCC2(CC1)NC(=O)N(Cc1ccc(F)cc1)C2=O,-5,58*
C[N+]1(CC(O)COc2ccc(C34CC5CC(CC(C5)C3)C4)cc2)CCCCCC1 (centres undefined),-4,91*
COc1cccc2cc(C(N)=O)c(=Nc3ccc(O)cc3)oc12,-4,99*
CC1CC(Nc2ccccc2)c2ccccc2N1C(=O)c1ccc(Cl)c([N+](=O)[O-])c1 (centres undefined),32,27
Cc1ccc(F)c(-n2nnc(C(=O)O)c2C)c1,3,-7
CC(C)(Oc1ccc(Cl)cc1)C(=O)NCCSc1c[nH]c2ccccc12,3,99*
Cc1onc(-c2ccccc2Cl)c1C(=O)Nc1ccc(Cl)cc1,-3,-14
NS(=O)(=O)c1ccc(NC(NC(=O)c2cccs2)C(=O)c2ccccc2)cc1 (centres undefined),8,11
O=S(=O)(C1CC1)N1CCCC2(C1)Nc1ccccc1NC2=NCc1ccccc1 (centres undefined),-5,62*
CN(C)c1ccc(C(=O)N2CCc3cn(C)c4cccc(c34)C2)cc1,-4,1
Oc1c(C=NCc2ccccc2)[nH]c2ccc(Br)c(Cl)c12,8,36
CNC(=O)N1CCCC(c2cccc(C(=O)NCc3ccc(C(F)(F)F)cc3)c2)C1 (centres undefined),-7,64*
CC(=O)c1c(C)nc(C)nc1N,-16,-5

# Screens as filed in PubChem BioAssay.
